From PubChem
Only some compounds are listed: those with a hit (about 8.8% of all), similar ones and a draw of the others.
ALDH1A1 block = ALDH1A1 (human) enzyme inhibition; AID 1030; 220,000 compounds, 7.3% hits; Potency, µM (highest dose often 75.3 µM), without a hit: top-dose activity, negative = inhibition, most hits filed as inhibitors; Purified ALDH1A1, NADH fluorescence, propionaldehyde substrate; P00352;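 also: plate controls were no enzyme wells and a reference inhibitor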
Target sequence (P00352 whole entry, looked up): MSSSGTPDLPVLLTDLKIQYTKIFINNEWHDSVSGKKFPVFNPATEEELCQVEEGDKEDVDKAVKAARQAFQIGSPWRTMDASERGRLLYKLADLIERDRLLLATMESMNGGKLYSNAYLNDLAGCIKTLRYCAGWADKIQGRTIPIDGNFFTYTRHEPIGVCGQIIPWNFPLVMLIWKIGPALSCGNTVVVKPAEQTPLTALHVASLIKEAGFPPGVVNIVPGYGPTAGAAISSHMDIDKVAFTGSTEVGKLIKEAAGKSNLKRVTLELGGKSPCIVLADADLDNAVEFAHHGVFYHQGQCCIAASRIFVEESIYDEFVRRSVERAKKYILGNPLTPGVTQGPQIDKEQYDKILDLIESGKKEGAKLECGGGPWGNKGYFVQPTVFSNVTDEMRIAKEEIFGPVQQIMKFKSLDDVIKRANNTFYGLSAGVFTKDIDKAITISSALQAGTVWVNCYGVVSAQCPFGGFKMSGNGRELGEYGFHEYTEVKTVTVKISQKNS
HPGD block = blocks human HPGD enzyme activity | purified HPGD, NADH fluorescence kinetic, PGE2 substrate | Potency, µM, for the others: top-dose activity change, negative = inhibition, usual class: inhibitors | 150,000 compounds, 4.3% hits | AID 894; also: % is scaled to controls: 0 for no effect and ±100 for the full control effect
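NADH formation kinetics: reaction with 30 uM PGE2 and 1 mM NAD+ (final), 20 nM enzyme, Tris-HCl pH 8 with Tween 20, after 15 min compound preincubation at room temperature. Fluorescence change, last versus first of five reads.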
Lamin A splicing = modulators of lamin A splicing. HeLa LMNA splicing GFP/RFP minigene ratio, 48 h. Potency, µM (highest dose often 46.1 µM), inactives show at the top dose ratio change, negative = inhibition, hits mostly inhibitors. 200,000 compounds, 0.01% hits; active = well fitted inhibition curve with a large enough effect in the signal ratio, with a control signal flat, not every such curve was filed as active; inconclusive = small, poorly fitted or top-dose-only effect, or effect the other way, or a change in a side signal; the % refers to the signal ratio; also: % is scaled to controls: 0 for no effect and ±100 for the full control effect
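Read-out is the ratio of GFP to DsRed2 object intensity, acquired by 488 nm laser-scanning cytometry on HeLa lamin A-EGFP minigene reporter cells. Compound incubation 48 hrs at 37 °C in Opti-MEM with 2% FBS; DMSO 0.5% final.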
HTT aggregate = reduces HttQ103-GFP aggregates in PC12 cells; PC12 HttQ103-GFP aggregates, Acumen cytometry, 40 h; Potency, µM (top dose mostly 46.1 µM), for the others: at the top dose activity change, negative = inhibition, actives largely listed as inhibitors; 220,000 compounds, 1.1% hits; AID 1688; active = well fitted curve in the direction sought with a large enough effect; inconclusive = small, poorly fitted or top-dose-only effect, or another doubt; inactive = no such curve, though single readings can be large; an effect the other way counts as inactive or inconclusive; also: % is scaled to controls: 0 for no effect and ±100 for the full control effect; nearly all actives have a fitted effect of over 60% in size
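Huntingtin Q103 exon 1–GFP aggregates in induced PC12 cells (100 nM tebufenozide) were quantified by cytometry from lysates, with compounds dosed in titration.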
HTT ATP protect = cytoprotection in Huntington HTT-Q103 PC12 cell model | PC12 HTT-Q103 induced, cytoprotection, ATP luminescence, 40 h | Potency, µM (series often up to 56.4 µM), for inactives: cytoprotection (ATP increase), actives largely listed as activators | 230,000 compounds, 0.14% hits | AID 1471; active = well fitted curve in the direction sought with a large enough effect; inconclusive = small, poorly fitted or top-dose-only effect, or another doubt; inactive = no such curve, though single readings can be large; an effect the other way counts as inactive or inconclusive; also: % of control where 0% means no effect; nearly all actives have a fitted effect of over 45% in size
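Quantitative HTS on tebufenozide-induced (100 nM) PC12 cells expressing HTTQ103 exon 1–GFP; compounds tested as a concentration series; survival measured via cellular ATP.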
* = called active by the depositor; [ ] = another dose, or the depositor's remark. Unless noted, calls follow the shape of the dose curve; as a rule, active = well fitted inhibition curve with a large enough effect (not every such curve was filed as active); inconclusive = small, poorly fitted or top-dose-only effect, or another doubt; inactive = no such curve, though single readings can be large or run the other way. Potency is read from the fitted curve at half-maximal effect.

For O=S(=O)(c1ccc2oc(=S)[nH]c2c1)N1CCCCC1 the results were ALDH1A1 block 20µM*, HTT aggregate -3%[9.22 µM] and HTT ATP protect 6%[10 µM].
For Cc1cccc2cc(C(c3nnnn3CC3CCCO3)N3CCc4ccccc4C3)c(=O)[nH]c12 (stereo unspecified) the results were ALDH1A1 block 13µM*, HPGD block -24%, Lamin A splicing 1%, HTT aggregate 14% and HTT ATP protect -14%.
`CCc1ccc(Nc2nnc(SCc3cc(=O)n4ccsc4n3)s2)cc1` gave ALDH1A1 block inconclusive, HPGD block 20µM*, Lamin A splicing inconclusive, HTT aggregate 20% and HTT ATP protect -5%.
For O=C(O)CCN1C(=O)/C(=C\c2ccc(-c3nc4ccccc4s3)o2)SC1=S the results were ALDH1A1 block inconclusive, HPGD block 16µM*, Lamin A splicing -3% and HTT ATP protect inconclusive.
Screening COC(=O)c1ccc(COc2ccc3c(c2)CCC3)o1 returned HTT aggregate -3%[9.22 µM] and HTT ATP protect -2%[10 µM].
CCCCc1nn2c(=O)cc(COC(=O)c3cccc(NC(=O)c4cccc(Cl)c4)c3)nc2s1 was read as Lamin A splicing 5%[46 µM].
Screening COc1cccc(-n2c(CN3CCN(Cc4ccccc4)CC3)nc3ccc([N+](=O)[O-])cc3c2=O)c1 returned ALDH1A1 block 24µM*, HPGD block -2%, Lamin A splicing -15%, HTT aggregate 7% and HTT ATP protect 1%[10 µM].
`CN(CC(=O)N1CCCc2c1c(=O)oc1ccc(O)cc21)Cc1ccccc1` gave ALDH1A1 block 13µM*, HPGD block -15%, Lamin A splicing -2%, HTT aggregate 3% and HTT ATP protect -12%[10 µM].
`O=C(/C=C\c1ccc(O)c(O)c1)O[C@H]1C[C@@](O)(C(=O)O)C[C@H](O)[C@@H]1O` gave HTT ATP protect -12%.
Screening O=C(Nc1ccccc1)c1ccc(S(=O)(=O)N2CCCCC2)cc1 returned ALDH1A1 block -2%, HPGD block -13%, Lamin A splicing inconclusive, HTT aggregate -26% and HTT ATP protect 11%[10 µM].
Screening O=C(O)CN1C(=O)/C(=C/c2ccc(SCc3ccccc3)o2)SC1=S returned ALDH1A1 block 3.5µM*, Lamin A splicing inconclusive, HTT aggregate 16% and HTT ATP protect -73%.
For N#CC1=C(N)SC(N)=C(C#N)C1CCC1CCCCC1 the results were ALDH1A1 block 14µM*, HPGD block 16µM*, Lamin A splicing inconclusive, HTT aggregate 0.89µM* and HTT ATP protect 10%[10 µM].
`Cc1ccc(CNC(=O)CCS(=O)(=O)c2cccc3nonc23)cc1` gave ALDH1A1 block 40µM*, HPGD block 4%, Lamin A splicing -10%, HTT aggregate -11% and HTT ATP protect 17%.
CCn1c(CCn2c3ccccc3c3ccccc32)n[nH]c1=S was read as ALDH1A1 block 28µM*, HPGD block inconclusive, Lamin A splicing inconclusive and HTT aggregate 10%.
For CC(C)(C)c1ccc(C(=O)N/C(=C\c2cccs2)C(=O)NCc2ccco2)cc1 the results were ALDH1A1 block 3.2µM*, Lamin A splicing -3%, HTT aggregate 5% and HTT ATP protect -12%.
`CC(C)(C)c1ccc(-c2nc(NCc3cccnc3)c3ccccc3n2)cc1` gave ALDH1A1 block 11%, HPGD block -13%, Lamin A splicing inconclusive, HTT aggregate inconclusive and HTT ATP protect 10%[0.074 µM].
O=C1CNC(=O)/C1=C/c1ccc(O)cc1 was read as ALDH1A1 block 32µM*, HPGD block inconclusive, Lamin A splicing 4%, HTT aggregate 10% and HTT ATP protect 7%.
FC(F)(F)c1cnc(Oc2ccc(-c3nnco3)cc2)c(Cl)c1 was read as ALDH1A1 block -3%, HPGD block 11µM*, Lamin A splicing inconclusive, HTT aggregate inconclusive and HTT ATP protect 8%[10 µM].
`N#CCCCS(=O)(=O)c1nnnn1-c1ccc(Br)cc1` gave ALDH1A1 block 20µM*, HPGD block -10% and HTT ATP protect 22%.
For COc1ccc2[nH]c3c(=O)n4c(nc3c2c1)SCCC4 the results were ALDH1A1 block inconclusive, Lamin A splicing inconclusive, HTT aggregate -27% and HTT ATP protect inconclusive.
Screening O=C(O)[C@@H]1CCCN1Cc1c[nH]c2ccccc12 returned ALDH1A1 block 3%[13.5 µM], HPGD block 0% and HTT ATP protect -3%[10 µM].
Screening CCOC(=O)c1nn(-c2ccccc2C)c(=O)c(C#N)c1C returned ALDH1A1 block 4%, HPGD block -2%, Lamin A splicing 6%, HTT aggregate 19% and HTT ATP protect 2%[10 µM].
Screening CN1/C(=C\C(=O)Nc2ccc(F)cc2)C(C)(C)c2ccccc21 returned ALDH1A1 block -2%, Lamin A splicing -21%, HTT aggregate 6.3µM* and HTT ATP protect -25%[10 µM].
For COc1ccc2cc3c(N)nn(C(=O)C4CCC(C(C)(C)C)CC4)c3nc2c1 (stereo unspecified) the results were ALDH1A1 block inconclusive, HPGD block inconclusive, Lamin A splicing inconclusive and HTT aggregate 10µM*.
`Cc1ccc(C(=O)CSC2=C(C#N)C(c3ccco3)C3=C(CC(C)(C)CC3=O)N2)cc1` (stereo unspecified) gave ALDH1A1 block 13µM*, HPGD block -10%, Lamin A splicing inconclusive, HTT aggregate -14% and HTT ATP protect 3%[10 µM].
`NNC(=O)c1sccc1OCc1ccc(Cl)cc1` gave ALDH1A1 block 2.2µM*, Lamin A splicing -29%[46 µM], HTT aggregate 7% and HTT ATP protect -27%.
Screening CCOC(=O)c1ccccc1NC(=O)Cn1ncc2c([nH]c3ccccc32)c1=O returned Lamin A splicing 9%[46 µM].
`CCC(Sc1nncn1C)C(=O)Nc1ccccc1OC` (stereo unspecified) gave ALDH1A1 block 7%, HPGD block -12%, Lamin A splicing 3%, HTT aggregate 6% and HTT ATP protect 14µM*.
`Cc1ccc(OCCSc2nc3ccc(NC(=O)c4ccc(F)cc4)cc3s2)cc1` gave Lamin A splicing 21%[46 µM].
CC(=O)C1=C(O)C(=O)N(Cc2ccco2)C1c1ccccc1 (stereo unspecified) was read as ALDH1A1 block 0%, HPGD block -28%, Lamin A splicing -2%, HTT aggregate -22% and HTT ATP protect -21%.
Screening O=C(Nc1cc(S(=O)(=O)N2CCCCC2)ccc1Cl)c1ccccc1NS(=O)(=O)c1ccc(F)cc1 returned ALDH1A1 block inconclusive, HPGD block inconclusive, Lamin A splicing inconclusive, HTT aggregate 3.2µM* and HTT ATP protect -67%[10 µM].
`CC(C)NC(=O)c1ccc2c(=O)n(CC3CCCO3)c(=S)[nH]c2c1` (stereo unspecified) gave ALDH1A1 block 1.4µM*, HTT aggregate -16% and HTT ATP protect -42%.
For COc1ccc(/C=C/c2onc(C)c2S(=O)(=O)N2CCC(C(=O)N3CCC(C)CC3)CC2)cc1 the results were Lamin A splicing 1%[46 µM].
Screening CCCOC(=O)c1ccc(NC(=O)c2cc(=O)[nH]c3ccccc23)cc1 returned HTT aggregate 11%[9.22 µM] and HTT ATP protect 9%[10 µM].
